Laboratory results as given in PubChem BioAssay (NCATS).
Values without a mark were called inactive. For some assays here: Potency and affinity values are given separately. The source made the active and inactive calls.

Tests used:
[1] = Ebola virus entry assay, green fluorescence channel
[2] = Ebola virus entry assay, blue channel fluorescence
Wherever efficacy is given: 0% is about no effect.

Structure (SMILES)	efficacy [1] [%]	outcome [2]	AC50 [2]
COc1cc(NC(C)CCCN)c2ncccc2c1 (stereo not drawn)	-153	inactive	
NS(=O)(=O)c1cc2c(cc1C(F)(F)F)NCNS2(=O)=O	-34.5	inactive	
Cc1onc(-c2ccccc2Cl)c1C(=O)N[C@@H]1C(=O)N2[C@@H]1SC(C)(C)[C@@H]2C(=O)O	13.5	inactive	
Nc1nc(N)c2nc(-c3ccccc3)c(N)nc2n1	17.5	inactive	
NC(=O)N1c2ccccc2CC(=O)c2ccccc21	-11.2	inactive	
CN(C)CCCN1c2ccccc2CCc2ccc(Cl)cc21	-191		7.94 µM (active)
CCCSc1ccc2nc(NC(=O)OC)[nH]c2c1	60.2	inactive	
Cc1ccc(-c2cc(C(F)(F)F)nn2-c2ccc(S(N)(=O)=O)cc2)cc1	26.9	inactive	
Nc1nc(=S)c2[nH]cnc2[nH]1	-27.5	inactive	
O=C(CCCCCCC(=O)Nc1ccccc1)NO	-11.4	inactive	
CCOC(=O)N1CCC(=C2c3ccc(Cl)cc3CCc3cccnc32)CC1	62.3	inactive	
NC1[C@H]2CN(c3nc4c(cc3F)c(=O)c(C(=O)O)cn4-c3ccc(F)cc3F)C[C@@H]12 (stereo partly drawn)	-13.1	inactive	
C[C@@H](O)[C@H]1C(=O)N2C(C(=O)O)=C(S[C@@H]3CN[C@H](CNS(N)(=O)=O)C3)[C@H](C)[C@H]12	41.5	inactive	
CN1CCN(C(c2ccccc2)c2ccccc2)CC1	84.8	inactive	
CNCCCN1c2ccccc2CCc2ccccc21	91.8	inactive	
CN(C)CCOC(C)(c1ccccc1)c1ccccn1 (stereo not drawn)	20.1	inactive	
C[C@H]1O[C@H](O[C@H]2[C@H](O)[C@@H](O)[C@@H](O[C@H]3[C@H](O)[C@@H](O)[C@H](O)O[C@@H]3CO)O[C@@H]2CO)[C@H](O)[C@@H](O)[C@@H]1N[C@H]1C=C(CO)[C@@H](O)[C@H](O)[C@H]1O	9.72	inactive	
Cc1[nH]cnc1CN1CCc2c(c3ccccc3n2C)C1=O	-10.6	inactive	
O=C1c2cccc3c2[C@H](CCC3)CN1[C@@H]1CN2CCC1CC2	37.7	inactive	
COc1ccc2nc(S(=O)Cc3ncc(C)c(OC)c3C)[nH]c2c1 (stereo not drawn)	22.2	inactive	
CCCCc1oc2ccc(NS(C)(=O)=O)cc2c1C(=O)c1ccc(OCCCN(CCCC)CCCC)cc1	-249		7.08 µM (active)
O=C1[C@H](CC[C@H](O)c2ccc(F)cc2)[C@@H](c2ccc(O)cc2)N1c1ccc(F)cc1	-26.4	inactive	
C[C@@H]1C[C@H]2[C@@H]3CCC4=CC(=O)C=C[C@]4(C)[C@@]3(F)[C@@H](O)C[C@]2(C)[C@@]1(O)C(=O)CO	-13.7	inactive	
CC(C(=O)O)c1cccc(C(=O)c2ccccc2)c1 (stereo not drawn)	11.5	inactive	
CN1C(=O)CC(C)(c2ccccc2)C1=O (stereo not drawn)	-45.4	inactive	

Structure (SMILES)	efficacy [1] [%]	outcome [2]	AC50 [2]
COC(=O)C(c1ccccc1Cl)N1CCc2sccc2C1 (stereo not drawn)	27.9	inactive	
CC(=O)Oc1cc2c(s1)CCN(C(C(=O)C1CC1)c1ccccc1F)C2 (stereo not drawn)	43.8	inactive	
COc1c(C)c2c(c(O)c1C/C=C(\C)CCC(=O)OCCN1CCOCC1)C(=O)OC2	-9.5	inactive	
CN(C)CCCN1c2ccccc2Sc2ccc(Cl)cc21	-179		10 µM (active)
CC(C)NCC(O)c1ccc(O)c(O)c1 (stereo not drawn)	-9.56	inactive	
Nc1nc2c(ncn2COCCO)c(=O)[nH]1	-5.83	inactive	
O=C1c2c(O)ccc(O)c2C(=O)c2c(NCCNCCO)ccc(NCCNCCO)c21	-106		5.01 µM (active)
CN1CCC(=C2c3ccccc3C=Cc3ccccc32)CC1	67.2	inactive	
CCCC(CCC)C(=O)O	-11.7	inactive	
COC(=O)N[C@H](C(=O)N[C@@H](Cc1ccccc1)[C@@H](O)CN(Cc1ccc(-c2ccccn2)cc1)NC(=O)[C@@H](NC(=O)OC)C(C)(C)C)C(C)(C)C	21.7	inactive	
COc1ccccc1OCC(O)COC(N)=O (stereo not drawn)	-13	inactive	
O=C(c1ccc(OCCN2CCCCC2)cc1)c1c(-c2ccc(O)cc2)sc2cc(O)ccc12	-297		6.31 µM (active)
C[C@@H](NCCCc1cccc(C(F)(F)F)c1)c1cccc2ccccc12	-223	inactive	
NC(=O)C(c1ccccc1)(c1ccccc1)[C@@H]1CCN(CCc2ccc3c(c2)CCO3)C1	91.3	inactive	
CC(C)(O)c1ccccc1CC[C@@H](SCC1(CC(=O)O)CC1)c1cccc(/C=C/c2ccc3ccc(Cl)cc3n2)c1	12.9	inactive	
CN(C)c1nc(N(C)C)nc(N(C)C)n1	14.8	inactive	
CN(Cc1cnc2nc(N)nc(N)c2n1)c1ccc(C(=O)N[C@@H](CCC(=O)O)C(=O)O)cc1	38.5	inactive	
Cc1ccccc1N1C(=O)c2cc(S(N)(=O)=O)c(Cl)cc2NC1C (stereo not drawn)	25.2	inactive	
CSc1ccc2c(c1)N(CCC1CCCCN1C)c1ccccc1S2 (stereo not drawn)	-213		10 µM (active)
CN(C/C=C/C#CC(C)(C)C)Cc1cccc2ccccc12	-24.6	inactive	
C[C@@H](c1ncncc1F)C(O)(Cn1cncn1)c1ccc(F)cc1F (stereo partly drawn)	-14.3	inactive	
O=C1OCCN1/N=C/c1ccc([N+](=O)[O-])o1	18	inactive	
COc1ccccc1OCC(O)CN1CCN(CC(=O)Nc2c(C)cccc2C)CC1 (stereo not drawn)	29.5	inactive	
CS(=O)(=O)OCCCCOS(C)(=O)=O	19.1	inactive	
